{"source": "paper PMC11995724", "about": "“Antibiotic target discovery by integrated phenotypic and activity-based profiling of electrophilic fragments” (Cell chemical biology, 2025)", "note": "About 110 (3.4%) of roughly 3,200 compounds showed an effect of 50% or more. What follows is part of a selection rich in strong results, with near analogues and random picks from the rest."}
{"system": "T1, V. cholerae SAD30", "T1 construct": "SAD30", "set-up": "species or system S. aureus MSSA476 (TSB) or V. cholerae SAD30 (LB); 384-well bacterial growth screen at 25 uM, OD600 relative to DMSO control", "conditions": "relative growth, OD600, LB; 25 µM; inhibitor", "units": {"% of control remaining": "%"}}
{"smiles": "CCOc1ccc(N2C(=O)C=CC2=O)cc1", "note": "[10-A14, 1-(4-ethoxyphenyl)-2,5-dihydro-1H-pyrrole-2,5-dione]", "% of control remaining": 23.3781}
{"smiles": "C=CC(=O)NCC12CC3CC(CC(C3)C1)C2", "note": "[1-F17, N-[(adamantan-1-yl)methyl]prop-2-enamide]", "% of control remaining": 83.4081}
{"smiles": "CCOc1ccc2nc(NC(=O)CCl)sc2c1", "note": "[4-L10, 2-chloro-N-(6-ethoxy-1,3-benzothiazol-2-yl)acetamide]", "% of control remaining": 94.3714}
{"smiles": "COc1ccc(OC)c(NC(=O)CCl)c1", "note": "[6-O04, 2-chloro-N-(2,5-dimethoxyphenyl)acetamide]", "% of control remaining": 96.0091}
{"smiles": "O=CN1CCc2cc(C(=O)CCl)ccc21", "note": "[10-K20, 5-(2-chloroacetyl)-2,3-dihydro-1H-indole-1-carbaldehyde]", "% of control remaining": 27.1186}
{"smiles": "Cc1cc(NC(=O)CCl)n(-c2ccccc2)n1", "note": "[4-G05, 2-chloro-N-(3-methyl-1-phenyl-1H-pyrazol-5-yl)acetamide]", "% of control remaining": 102.825}
{"smiles": "COc1ccc(C2=NN(C(=O)CCl)C(c3ccc(F)cc3)C2)cc1", "note": "(stereo not drawn) [4-M20, 2-chloro-1-[5-(4-fluorophenyl)-3-(4-methoxyphenyl)-4,5-dihydro-1H-pyrazol-1-yl]ethan-1-one]", "% of control remaining": 100.927}
{"smiles": "Cc1ccc2sc(N(Cc3ccccc3)C(=O)CCl)nc2c1C", "note": "[4-K06, N-benzyl-2-chloro-N-(4,5-dimethyl-1,3-benzothiazol-2-yl)acetamide]", "% of control remaining": 100.927}
{"smiles": "Cc1cc(C)cc(-n2c(C)cc(C(=O)CCl)c2C)c1", "note": "[10-E04, 2-chloro-1-[1-(3,5-dimethylphenyl)-2,5-dimethyl-1H-pyrrol-3-yl]ethan-1-one]", "% of control remaining": 92.1099}
{"smiles": "Cc1cc(C(=O)CCl)c(C)n1-c1ccon1", "note": "[10-F06, 2-chloro-1-[2,5-dimethyl-1-(1,2-oxazol-3-yl)-1H-pyrrol-3-yl]ethan-1-one]", "% of control remaining": 37.8726}
{"smiles": "O=C(O)c1csc(C(=O)CCl)c1", "note": "[10-E22, 5-(2-chloroacetyl)thiophene-3-carboxylic acid]", "% of control remaining": 102.864}
{"smiles": "O=C(CCl)NCC(F)(F)c1cccnc1", "note": "[6-C21, 2-chloro-N-[2,2-difluoro-2-(pyridin-3-yl)ethyl]acetamide]", "% of control remaining": 97.8292}
{"smiles": "CC(Cl)C(=O)NCCC1=CCCCCC1", "note": "(stereo not shown) [5-N19, 2-chloro-N-[2-(cyclohept-1-en-1-yl)ethyl]propanamide]", "% of control remaining": 88.2631}
